# Reference: PubChem BioAssay (NCI)
# This is part of a sample that, as a whole, favours compounds with a hit. Of some 83,000 tested, about 20% had one in any assay.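 Plates (96-well) were seeded with cells, treated with compound at one concentration, and incubated for 48 hours before percent growth was determined.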 Values without a mark were called inactive. Activity calls are given as the source filed them. Rule for the calls: active = growth percent below 10; inactive = the rest.
# Tests used:
# Assay in all cases: NCI-60 one-dose screen, 48 h (100 = growth as untreated, 0 = no growth, -100 = all killed)
# HCT-15 colon = conditions: 10 µM unless noted
# HT29 colon = conditions: 10 µM unless noted
# SNB-75 CNS = conditions: 10 µM unless noted
# SNB-19 CNS = conditions: 10 µM unless noted
# U251 CNS = conditions: 10 µM unless noted
# PC-3 prostate = conditions: 10 µM unless noted
# SK-MEL-5 melanoma = conditions: 10 µM unless noted
# UACC-62 melanoma = conditions: 10 µM unless noted
# LOX IMVI melanoma = conditions: 10 µM
# SK-MEL-28 melanoma = conditions: 10 µM unless noted
# SK-MEL-2 melanoma = conditions: 10 µM unless noted
# SN12C renal = conditions: 10 µM unless noted
# UO-31 renal = conditions: 10 µM unless noted
# TK-10 renal = conditions: 10 µM unless noted
# ACHN renal = conditions: 10 µM unless noted
# CAKI-1 renal = conditions: 10 µM unless noted
# A498 renal = conditions: 10 µM unless noted
# CCRF-CEM leukemia = conditions: 10 µM unless noted
# MOLT-4 leukemia = conditions: 10 µM unless noted
Structure (SMILES),growth (HCT-15 colon) [%],growth (HT29 colon) [%],growth (SNB-75 CNS) [%],growth (SNB-19 CNS) [%],growth (U251 CNS) [%],growth (PC-3 prostate) [%],growth (SK-MEL-5 melanoma) [%],growth (UACC-62 melanoma) [%],growth (LOX IMVI melanoma) [%],growth (SK-MEL-28 melanoma) [%],growth (SK-MEL-2 melanoma) [%],growth (SN12C renal) [%],growth (UO-31 renal) [%],growth (TK-10 renal) [%],growth (ACHN renal) [%],growth (CAKI-1 renal) [%],growth (A498 renal) [%],growth (CCRF-CEM leukemia),growth (MOLT-4 leukemia) [%]
Ic1cccs1,109,94.2,105,99.6,96.3,99.5,104,98.5,96.9,111,97.9,98.9,90.5,95.8,103,101,96.5,96%,98.9
Cc1ccc(C)c2c1CCC2=O,100,105,86.1,93,103,98.6,97.5,99.9,96.2,104,122,102,90.6,105,102,95.9,56.8,-32.7% (active),121
C=CCC(O)C=C (configuration not stated),101,110,99.3,101,102,101,102,104,97.3,105,106,101,83.1,96.2,100,97.4,88.7,94.1%,91.4
NC(=O)NCCO,109,100,105,104,92.5,94.5,98,95.5,97.7,113,108,101,94.1,96.5,107,95.2,77.1,85%,96.3
CCCCCCCCCCC(=O)CCCCCCCCCC,99.7,104,95.9,109,101,97.8,102,105,94.6,106,111,102,85.8,98.8,96.7,95,107,90%,92
OC(CBr)CCBr (configuration not stated),97.8,105,73.9,97,93.3,87.5,101,95.1,96.1,107,124,96.8,103,131,100,92.4,97.5,88.2%,104
COC(=O)c1cccc([N+](=O)[O-])c1,105,101,120,98.6,97.4,97.4,98.9,98.7,100,102,94.1,95.2,98.2,101,109,108,92.9,104%,105
CCC(/C=C\C(C)=O)CC,101,107,99,99.5,96.6,91.3,102,106,97.4,101,112,98.3,92.3,102,102,100,90.4,105%,112
